In PubChem BioAssay (NCATS) one finds Potency, outcome and activity change, negative = inhibition data, which are given here for 29 molecules.

Records with an inconclusive call do not appear. A number with no mark means an inactive call. Activity calls are given as the source filed them. Calls follow the shape of the dose curve; as a rule, active = well fitted curve in the direction sought with a large enough effect; inconclusive = small, poorly fitted or top-dose-only effect, or another doubt; inactive = no such curve, though single readings can be large; an effect the other way counts as inactive or inconclusive.

The test system of experiment [1] is Zika virus NS2B-NS3 protease (linked construct). Put plainly: Confirmatory screen NINDS AMC qHTS for Zika virus inhibitors (AID 1347152). Also: potency is read from the fitted curve at half-maximal effect; nearly all actives have a fitted effect of over 70% in size. In outline: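 IC50s from 4-parameter Hill fits of percent inhibition, based on AMC fluorescence gain (340/450 nm) over 15 min with 10 microM Bz-Nle-KRR-AMC. Enzyme: 1 nM linked NS2B-NS3 in Tris-HCl pH 8.0; 15-min compound preincubation.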

Experiment [2] deals with Zika virus NS2B-NS3 protease. Put plainly: Primary screen GU AMC qHTS for Zika virus inhibitors (AID 1347154). Also: nearly all actives have a fitted effect of over 70% in size. Also: potency is read from the fitted curve at half-maximal effect.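 As to activity change, negative = inhibition: 0% = no-inhibitor control and -100% = no-enzyme control.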 The procedure, abridged: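 Fluorogenic AMC-substrate cleavage by noncovalent NS2B-NS3 protease complex (25 nM, pH 8.0 Tris buffer with Tween 20) followed for 15 minutes at room temperature (~20% conversion). Percent inhibition from ex340/em450 signal change, fitted by 4-parameter Hill equation.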

The nature of experiment [3]: Confirmatory screen NINDS Rhodamine qHTS for Zika virus inhibitors (AID 1347161). Also: nearly all actives have a fitted effect of over 60% in size. Also: potency is read from the fitted curve at half-maximal effect.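 As to activity change, negative = inhibition: purified Zika NS2B-NS3 protease with linked NS2B cofactor domain and Rhodamine110 peptide substrate; series mostly up to about 110 µM; plate controls were no-inhibitor control for no effect and no-enzyme control for full effect.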 The procedure, abridged: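 Percent inhibition, normalized to uninhibited and enzyme-free controls, is fitted to a 4-parameter Hill equation. Fluorescence change comes from a 15-min cleavage of 1.5 microM bis-peptide Rhodamine110 substrate by 25 nM linked NS2B-NS3 at room temperature.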

Experiment [4] concerns Zika virus NS2B-NS3 protease (unlinked complex). Put plainly: Primary screen GU Rhodamine qHTS for Zika virus inhibitors: Unlinked NS2B-NS3 protease assay (AID 1347159). Also: nearly all actives have a fitted effect of over 60% in size. Also: potency is read from the fitted curve at half-maximal effect. As to activity change, negative = inhibition: % is scaled to controls: 0 for no effect and ±100 for the full control effect. In outline: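 Percent inhibition came from the 15-min rise in Rhodamine110 fluorescence (1.5 microM substrate, ~15% conversion), normalized to no-inhibitor and no-enzyme wells and Hill-fitted. Unlinked protease, 25 nM, pH 8.0 Tris buffer; compounds up to 114 microM, 15-min preincubation.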

Experiment [5] has as its system Zika virus NS2B-NS3 protease (linked construct). The experiment is described as follows: Primary screen NINDS Rhodamine qHTS for Zika virus inhibitors (AID 1347160). Also: nearly all actives have a fitted effect of over 55% in size. As to activity change, negative = inhibition: % is scaled to controls: 0 for no effect and ±100 for the full control effect. In outline: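 Rhodamine110-peptide cleavage (1.5 µM substrate) by 25 nM linked NS2B-NS3 enzyme at pH 8.0 (Tris, Tween 20), after 15 min RT preincubation with compounds; 15-min fluorescence change normalized to controls and Hill-fitted.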

A short description of experiment [6]: ZIKV-mCherry secondary qHTS for Zika virus inhibitors (AID 1347158). Also: top concentration of the series differs between compounds. In outline: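 Percent infection is the share of Hoechst-identified Vero nuclei with mCherry signal above 450 RFU (3 SD over negative controls). Cells were infected with recombinant ZIKV-mCherry at MOI 1 after compound addition and imaged 48–72 h later.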
In experiment [7] the test system is Zika virus NS2B-NS3 protease (linked). The experiment is described as follows: 384 well plate NINDS AMC confirmatory qHTS for Zika virus inhibitors (AID 1347163). Also: potency is read from the fitted curve at half-maximal effect; nearly all actives have a fitted effect of over 50% in size. The procedure, abridged:
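Fluorescence at 355/460 nm was read after 25 minutes of cleavage of 30 microM Ac-VKTGKR-AMC at room temperature, in the dark. Before substrate addition, compounds (up to 1 mM final) sat ~15 minutes with 5, 30 or 60 nM linked protease. Signals were normalized to no-enzyme and no-inhibitor wells.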

Experiment [8] deals with Zika virus NS2B-NS3 protease (linked construct). Put plainly: 384 well plate NINDS Rhodamine confirmatory qHTS for Zika virus inhibitors (AID 1347164).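 Also: fluorescence from protease cleavage of Ac-LKRR-rhodamine 110 substrate; top concentration of the series differs between compounds; plate controls were no-inhibitor control for no effect and no-enzyme control for full effect; nearly all actives have a fitted effect of over 65% in size.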 The procedure, abridged:
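Fluorescence at 485/538 nm was measured 25 minutes after adding 10 microM Ac-LKRR-Rd substrate, in the dark at room temperature. The protease (5, 30 or 60 nM final) had been preincubated ~15 minutes with compound; aprotinin as control.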

The nature of experiment [9]: Confirmatory screen GU Rhodamine qHTS for Zika virus inhibitors qHTS (AID 1347157). Also: nearly all actives have a fitted effect of over 70% in size. Also: potency is read from the fitted curve at half-maximal effect.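 As to activity change, negative = inhibition: plate controls were no-inhibitor wells for no effect and no-enzyme wells for full effect.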 The procedure, abridged:
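In dose–response format, inhibition of unlinked protease (25 nM) was measured with 1.5 microM bis-peptide Rhodamine110 substrate. Aprotinin served as the intraplate control.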

Consider `CC[C@H](C)n1cc(C)c2c(C(=O)NCc3c(C)cc(C)[nH]c3=O)cc(-c3ccc(N4CCNCC4)nc3)cc21`, for which the Potency in [1] was 27.1 µM (active); in experiment [2], 21.5 µM (active). Moreover, in experiment [3], the Potency entry was “inactive”.

As for `COc1c(C)cnc(Cn2cnc3c(Cl)nc(N)nc32)c1C`, in experiment [2], the Potency result is “inactive”.

Take `C[C@@H](NC(=O)c1ncnc(N)c1Cl)c1ncc(C(=O)Nc2cc(C(F)(F)F)c(Cl)cn2)s1`: the Potency entry in experiment [2], in experiment [4] and in experiment [5] was “inactive” each time.

`Cc1cnc(-c2cc(N3CCN(C(=O)CCS(C)(=O)=O)CC3)ncc2Cl)c(C)c1`: the Potency entry in [2], in [4] and in experiment [5] was “inactive” in each case.

In the case of `O=c1cc(-c2ccc(O)c(O)c2)oc2cc(O)cc(O)c12`, the Potency entry in [2] and in experiment [8] was “inactive” in each case. For the same molecule, the molecule was called inactive in experiment [6]. Further, the Potency in experiment [3] was 28.2 µM (active); in experiment [7], 70.8 µM (active).

With `Cc1c(C(=O)Nc2ccc(N3C[C@@H](C)O[C@@H](C)C3)nc2)cccc1-c1ccc(OC(F)(F)F)cc1`, the Potency entry in experiment [2], in [4] and in experiment [5] was “inactive” throughout.

Take `Cc1ccccc1-n1c(Cn2nc(-c3cccc(O)c3)c3c(N)ncnc32)nc2cccc(C)c2c1=O`: the Potency result in experiment [2], in [4] and in experiment [5] was “inactive” throughout.

As for `CN1CC(=O)NC1=NC(=O)Nc1cccc(Cl)c1`, the Potency entry in [2] is “inactive”.

On to `CC(C)(O)CC(=O)NCCn1ccc2ncnc(Nc3ccc(Oc4cccc(C(F)(F)F)c4)c(Cl)c3)c21`, for which the Potency entry in experiment [2], in experiment [4] and in experiment [5] was “inactive” throughout.

Regarding `Cn1c(=O)c(-c2c(Cl)cccc2Cl)cc2cnc(Nc3cccc(C(=O)O)c3)nc21`, the Potency entry in experiment [2] and in [5] was “inactive” throughout. Besides, the values for the Potency in [9], in [4] and in experiment [3] were 11.1 µM (active), 7.94 µM (active) and 13.9 µM (active), respectively.

`c1ccc(-c2oc3ncnc(NC[C@@H]4CCCO4)c3c2-c2ccccc2)cc1`: the Potency in experiment [2] is 30.4 µM (active). The Potency entry in experiment [4] and in [5] was “inactive” throughout.

For the molecule `Cc1ccc2c(c1)C(=O)[C@]1(O)CCN(c3ccccc3)C1=N2`, the Potency result in experiment [2], in [9], in [4] and in experiment [3] was “inactive” each time.

On to `CCc1cccc(CC)c1NC(=O)N1Cc2[nH]nc(NC(=O)c3ccc(N4CCN(C)CC4)cc3)c2C1`, for which the Potency result in [2], in experiment [4] and in experiment [5] was “inactive” throughout.

On to `Cc1[nH]c(C=C2C(=O)Nc3ccc(S(=O)(=O)N(C)c4cccc(Cl)c4)cc32)c(C)c1C(=O)N1CCN(C)CC1`, for which the Potency result in [2] was “inactive”.

For `C[C@H]1[C@H](O)O[C@@H]2O[C@@]3(C)CC[C@@H]4[C@H](C)CC[C@@H]1[C@@]24OO3`, the Potency entry in [2] is “inactive”.

On to `C=CCc1cccc(C=NNC(=O)CN2CCN(Cc3ccccc3)CC2)c1O`, for which the Potency entry in experiment [2] was “inactive”.

In the case of `CCC(=O)N1CCN(c2ccc(-n3c(=O)ccc4cnc5ccc(-c6cnc7ccccc7c6)cc5c43)cc2C(F)(F)F)CC1`, the Potency entry in [2] is “inactive”. Moreover, the activity change, negative = inhibition in experiment [4] is -9.09% [at 19.1 µM]; in [5] it was -4.81% [at 10.7 µM].

For the molecule `Nc1ccc(-c2ccc3ncc4ccc(=O)n(-c5cccc(C(F)(F)F)c5)c4c3c2)cn1`, the Potency entry in experiment [2], in experiment [4] and in experiment [5] was “inactive” each time.

Take `CN[C@@H](C)[C@H]1[C@H](O)C[C@@]2(C)[C@@H]3CC[C@H]4C(C)(C)[C@@H](NC)CC[C@@]45C[C@@]35CC[C@]12C`: the Potency result in experiment [2] was “inactive”. The activity change, negative = inhibition in experiment [4] was 119% [at 19.1 µM]. In experiment [5], the outcome was “inactive [at 10.7 µM]”.

Consider `COc1cc2nc(-c3cc(F)ccc3O)nc(N[C@@H]3CNC[C@@H]3C(C)(C)O)c2cc1OC`, for which the Potency result in [2] is “inactive”.

Turning to `CCN(CCO)CCCOc1ccc2c(Nc3cc(CC(=O)Nc4cccc(F)c4)[nH]n3)ncnc2c1`, the Potency entry in [2], in [4] and in [5] was “inactive” in each case.

`COC(=O)N1CCN(Cc2cccc(NC(=O)Nc3ccc(C)nc3)c2F)CC1`: the Potency entry in [2], in experiment [4] and in experiment [5] was “inactive” in each case.

On to `CC(C)CNc1ccnc(NCc2csc(-c3ccccc3)n2)n1`, for which the Potency entry in [2], in experiment [4] and in [5] was “inactive” in each case.

With `CN1CC(=O)N2C(Cc3c([nH]c4ccccc34)[C@H]2c2ccc3c(c2)OCO3)C1=O` (stereo partly specified), the Potency entry in [2] was “inactive”.

Regarding `C#CCN(C)CC1=Cc2ccccc2Oc2ccccc21`, the Potency entry in experiment [2] was “inactive”.

On to `CN[C@@H]1[C@@H](O)[C@@H](O[C@@H]2[C@@H](O)[C@H](O[C@H]3O[C@H](CN)[C@@H](O)[C@H](O)[C@@H]3O)[C@@H](N)C[C@@H]2NC(=O)[C@@H](O)CN)OC[C@]1(C)O`, for which the Potency entry in experiment [2] is “inactive”.

`CN1[C@H]2CC[C@H]1CC(OC(=O)c1c[nH]c3ccccc13)C2` (stereo partly specified): the Potency result in experiment [2] was “inactive”.

In the case of `O=C(Nc1cccc(C(F)(F)F)c1)Nc1cc(S(=O)(=O)NC2CC2)ccc1-c1ccsc1`, in [2], the Potency result is “inactive”. Moreover, the Potency in experiment [4] was 22.4 µM (active).

With `CN(C)c1nc(Cc2ccc(NC(=O)c3ccc(C(F)(F)F)cc3)cc2)nc(N(C)C)c1CC(=O)O`, the Potency result in [2], in [4] and in experiment [5] was “inactive” in each case.
